Consider five compounds from PubChem BioAssay.

Calls of active or inactive are those of the source.

Assay [1] in a line: small molecules captured by biotinylated probe aFSTL3 – biochemical, small-molecule microarray, fluorescence 635/667, stem cell growth factor project, primary screen (AID 1064).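 Also: measures binding of the biotinylated anti-FSTL3 antibody to printed compounds.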 The settings on record: higher = more signal.
Assay [2] is described as follows: binders from COS7 lysate, DM2A8 probe, primary screen, torsin A project, cell lysate, small-molecule microarray, fluorescence 635/667 (AID 1065). Particulars: higher = more signal, COS7 lysate expressing mutant human TOR1A.
Assay [3] can be described thus: small molecules captured by biotinylated probe aFGF2 – biochemical, small-molecule microarray, fluorescence 635/667, stem cell growth factor project, primary screen (AID 1067).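 Also: measures binding of biotinylated aFGF2 protein to printed compounds on slides; z-score merges feature fluorescence and signal-to-noise across triplicate slides.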 Particulars: higher = more signal.
A short description of assay [4]: small molecules captured by biotinylated probe aFGF10 – biochemical, small-molecule microarray, fluorescence 635/667, stem cell growth factor project, primary screen (AID 1071).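 Also: score merges 667 nm spot intensity and signal to noise from triplicate slides.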 The settings on record: higher = more signal.
For assay [5], the target named is Neurogenic locus notch homolog protein 2 (Homo sapiens) (UniProt Q04721). The experiment in a line: small molecules binding Notch2 protein – biochemical, small-molecule microarray, 635 nm fluorescence, stem cell growth factors, primary screen (AID 1073). The settings on record: higher = more signal.
The target in assay [6] is Pro-neuregulin-1, membrane-bound isoform (Homo sapiens) (UniProt Q02297). The experiment in a line: small molecules binding neuregulin-1 protein – biochemical, small-molecule microarray, fluorescence 635/667, psychiatric disease protein project, primary screen (AID 1075).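 Also: score combines 667 nm spot fluorescence with signal to noise.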 The settings on record: NRG1 binding, 635 nm fluorescence, higher = more signal.
The subject of assay [7] is Neuregulin-1 EGF-like domain. As to the kind of experiment: small molecules binding NRG1 EGF domain – biochemical, small-molecule microarray, 635 nm fluorescence, primary screen (AID 1081).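 Also: binding of the protein to compounds printed on small-molecule microarray slides.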 The settings on record: higher = more signal.
A short description of assay [8]: FRG1 expression reporter modulators in myotubes – cell-based, C2C12 myotubes, firefly/Renilla luciferase, luminescence, FRG1 inhibition for FSHD, primary screen (AID 1084). The settings on record: FRG1 promoter luciferase, higher = more signal, called active from +8 up or from −8 down.
Assay [9] is described as follows: small molecules captured by biotinylated probe aFST – biochemical, small-molecule microarray, fluorescence 635/667, stem cell growth factor project, primary screen (AID 1086).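 Also: score merges 667 nm fluorescence with signal-to-noise of each printed compound spot.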 The settings on record: higher = more signal.
Assay [10] can be described thus: binders of probe aHhip on microarray, primary screen, stem cell growth factor project, biochemical, small-molecule microarray, fluorescence 635/667 (AID 1087).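 Also: score merges spot fluorescence at 667nm with spot signal to noise ratio.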 The settings on record: higher = more signal.
Assay [11] has as its system PRMT1 (protein arginine N-methyltransferase 1). The experiment in a line: small molecules binding arginine methyltransferase PRMT1 – biochemical, small-molecule microarray, 635 nm fluorescence, primary screen (AID 1088).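 Also: binding of Prmt1 protein to compounds spotted on small-molecule microarray slides.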 The settings on record: higher = more signal.
Assay [12] is described as follows: growth effects on S. cerevisiae YJM789 – YJM789 clinical isolate, OD600, 24 h, basal, primary screen (AID 1089).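 Also: growth of clinical yeast isolate S. cerevisiae YJM 789 seeded 1000 cells per well; test concentration not given here.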 Particulars: higher = more signal, called active from +8 up or from −8 down.
Assay [13] in a line: S. pombe growth modifiers, basal conditions – strain 972, OD600, 24 h, no modulator, primary screen (AID 1090).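 Also: basal condition with compound alone and no growth modifier present; test concentration not given here.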 The settings on record: S. pombe 972 growth, higher = more signal, called active from +8 up or from −8 down.
The nature of assay [14]: budding yeast growth modifiers under rapamycin – strain BY4716, OD600, 96 h, primary screen (AID 1091). Also: test concentration not given here. Particulars: S. cerevisiae BY4716 + rapamycin, higher = more signal, called active from +8 up or from −8 down.
The target of assay [15] is Torsin-1A-interacting protein 2 (Homo sapiens) (UniProt Q8NFQ8). The experiment in a line: small molecules binding lysate-expressed LULL1 – cell lysate, human LULL1 lysate, 635/667 nm fluorescence, primary screen (AID 1092).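 Also: score merges per-feature 667 nm fluorescence with signal-to-noise.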 Particulars: small-molecule microarray, hLULL1 lysate binding, 635 nm fluorescence; higher = more signal.
A short description of assay [16]: optical density change of DRC41 E. coli – strain DRC41, OD650, 24 h, E. coli filamentation project, primary screen (AID 1093).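 Also: MC1000 strain lacking acrAB efflux and sulA so SOS filamentation is blocked; test concentration not given here.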 The settings on record: E. coli DRC41 growth, higher = more signal, called active from +8 up or from −8 down.
A short description of assay [17]: probe aLefty2 binding to arrayed compounds – biochemical, biotinylated probe, 635/667 nm fluorescence, primary screen (AID 1094).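 Also: score merges spot fluorescence near 667 nm with spot signal-to-noise ratio.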 The settings on record: small-molecule microarray, higher = more signal.
The test system of assay [18] is Noggin (protein binding on small-molecule microarray). The experiment in a line: small molecules binding Noggin protein – biochemical, 635/667 nm fluorescence, primary screen (AID 1095).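 Also: score merges 667 nm feature fluorescence with signal to noise over triplicate slides.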 The settings on record: 635 nm fluorescence, higher = more signal.
The target of assay [19] is Neurogenic locus notch homolog protein 3 (Homo sapiens) (UniProt Q9UM47). The experiment in a line: small molecules binding NOTCH3 protein – biochemical, 635/667 nm fluorescence, primary screen (AID 1096). Particulars: small-molecule microarray, 635 nm fluorescence, higher = more signal.
Assay [20] in a line: probe aEGFR binding to arrayed compounds – biochemical, biotinylated probe, 635/667 nm fluorescence, primary screen (AID 1097).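 Also: probe is a biotinylated anti-EGFR antibody binding compounds printed on slides; score combines fluorescence near 667 nm and signal to noise of each spot.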 The settings on record: small-molecule microarray, higher = more signal.

Sequence of Neurogenic locus notch homolog protein 3 (Homo sapiens) (Q9UM47 whole entry, looked up): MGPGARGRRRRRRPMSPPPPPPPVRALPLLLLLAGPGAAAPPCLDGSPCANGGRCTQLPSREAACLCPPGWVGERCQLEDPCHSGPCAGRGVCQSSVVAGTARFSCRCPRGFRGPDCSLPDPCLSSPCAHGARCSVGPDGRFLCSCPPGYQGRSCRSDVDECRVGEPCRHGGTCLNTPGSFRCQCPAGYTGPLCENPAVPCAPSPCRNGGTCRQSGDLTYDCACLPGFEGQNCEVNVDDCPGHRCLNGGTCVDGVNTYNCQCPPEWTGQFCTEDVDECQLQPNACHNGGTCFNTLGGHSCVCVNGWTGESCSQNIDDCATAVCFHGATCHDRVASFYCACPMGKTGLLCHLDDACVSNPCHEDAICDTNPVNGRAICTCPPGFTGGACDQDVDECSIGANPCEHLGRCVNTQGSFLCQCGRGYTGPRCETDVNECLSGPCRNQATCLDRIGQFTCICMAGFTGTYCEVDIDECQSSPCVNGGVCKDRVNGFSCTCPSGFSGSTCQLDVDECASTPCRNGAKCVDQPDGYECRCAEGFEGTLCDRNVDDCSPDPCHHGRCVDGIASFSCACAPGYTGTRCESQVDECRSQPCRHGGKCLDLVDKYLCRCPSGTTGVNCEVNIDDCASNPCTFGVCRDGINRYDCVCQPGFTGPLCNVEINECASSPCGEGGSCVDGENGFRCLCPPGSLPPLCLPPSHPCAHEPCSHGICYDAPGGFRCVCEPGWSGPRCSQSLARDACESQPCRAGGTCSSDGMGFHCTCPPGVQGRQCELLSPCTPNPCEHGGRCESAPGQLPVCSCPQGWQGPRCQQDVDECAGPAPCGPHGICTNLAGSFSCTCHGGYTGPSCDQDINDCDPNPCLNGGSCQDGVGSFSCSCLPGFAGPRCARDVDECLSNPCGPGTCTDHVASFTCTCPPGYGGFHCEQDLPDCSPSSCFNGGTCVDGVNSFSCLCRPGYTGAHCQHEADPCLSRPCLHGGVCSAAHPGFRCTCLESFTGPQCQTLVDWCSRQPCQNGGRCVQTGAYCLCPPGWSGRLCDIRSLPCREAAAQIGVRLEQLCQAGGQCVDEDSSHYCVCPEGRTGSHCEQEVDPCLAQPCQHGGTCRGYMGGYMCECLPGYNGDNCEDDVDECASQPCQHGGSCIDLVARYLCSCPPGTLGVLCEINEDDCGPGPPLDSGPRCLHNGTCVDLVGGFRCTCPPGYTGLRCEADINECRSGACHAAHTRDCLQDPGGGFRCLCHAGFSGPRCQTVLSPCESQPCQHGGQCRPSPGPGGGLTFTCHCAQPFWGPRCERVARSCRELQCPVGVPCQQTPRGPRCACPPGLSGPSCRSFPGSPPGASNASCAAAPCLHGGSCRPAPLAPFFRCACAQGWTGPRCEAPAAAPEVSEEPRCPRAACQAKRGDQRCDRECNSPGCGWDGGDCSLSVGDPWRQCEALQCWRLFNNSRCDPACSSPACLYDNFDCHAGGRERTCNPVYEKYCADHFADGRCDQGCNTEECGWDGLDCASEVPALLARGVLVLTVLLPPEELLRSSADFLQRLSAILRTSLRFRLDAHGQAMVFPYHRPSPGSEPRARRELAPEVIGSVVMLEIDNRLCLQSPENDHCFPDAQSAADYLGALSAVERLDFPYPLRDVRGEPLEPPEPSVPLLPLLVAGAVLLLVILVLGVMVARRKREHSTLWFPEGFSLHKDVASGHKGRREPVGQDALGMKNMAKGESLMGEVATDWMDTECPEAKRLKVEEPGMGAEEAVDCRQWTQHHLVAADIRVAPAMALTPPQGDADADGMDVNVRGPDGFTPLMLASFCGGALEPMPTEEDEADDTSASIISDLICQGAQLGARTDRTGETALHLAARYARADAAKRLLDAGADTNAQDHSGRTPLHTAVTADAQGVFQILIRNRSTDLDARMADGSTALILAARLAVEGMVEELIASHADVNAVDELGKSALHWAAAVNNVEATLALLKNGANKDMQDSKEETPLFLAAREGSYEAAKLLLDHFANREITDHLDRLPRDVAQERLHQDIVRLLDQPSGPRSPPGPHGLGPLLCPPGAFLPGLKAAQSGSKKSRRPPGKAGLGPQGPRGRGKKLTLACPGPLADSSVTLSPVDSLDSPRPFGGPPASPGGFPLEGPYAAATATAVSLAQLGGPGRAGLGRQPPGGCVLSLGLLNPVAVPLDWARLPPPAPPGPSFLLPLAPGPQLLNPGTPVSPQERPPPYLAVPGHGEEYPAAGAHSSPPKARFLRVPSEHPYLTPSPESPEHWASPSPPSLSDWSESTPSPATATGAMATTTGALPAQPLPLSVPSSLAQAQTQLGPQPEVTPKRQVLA
Sequence of Neurogenic locus notch homolog protein 2 (Homo sapiens) (Q04721 whole entry, looked up, canonical isoform): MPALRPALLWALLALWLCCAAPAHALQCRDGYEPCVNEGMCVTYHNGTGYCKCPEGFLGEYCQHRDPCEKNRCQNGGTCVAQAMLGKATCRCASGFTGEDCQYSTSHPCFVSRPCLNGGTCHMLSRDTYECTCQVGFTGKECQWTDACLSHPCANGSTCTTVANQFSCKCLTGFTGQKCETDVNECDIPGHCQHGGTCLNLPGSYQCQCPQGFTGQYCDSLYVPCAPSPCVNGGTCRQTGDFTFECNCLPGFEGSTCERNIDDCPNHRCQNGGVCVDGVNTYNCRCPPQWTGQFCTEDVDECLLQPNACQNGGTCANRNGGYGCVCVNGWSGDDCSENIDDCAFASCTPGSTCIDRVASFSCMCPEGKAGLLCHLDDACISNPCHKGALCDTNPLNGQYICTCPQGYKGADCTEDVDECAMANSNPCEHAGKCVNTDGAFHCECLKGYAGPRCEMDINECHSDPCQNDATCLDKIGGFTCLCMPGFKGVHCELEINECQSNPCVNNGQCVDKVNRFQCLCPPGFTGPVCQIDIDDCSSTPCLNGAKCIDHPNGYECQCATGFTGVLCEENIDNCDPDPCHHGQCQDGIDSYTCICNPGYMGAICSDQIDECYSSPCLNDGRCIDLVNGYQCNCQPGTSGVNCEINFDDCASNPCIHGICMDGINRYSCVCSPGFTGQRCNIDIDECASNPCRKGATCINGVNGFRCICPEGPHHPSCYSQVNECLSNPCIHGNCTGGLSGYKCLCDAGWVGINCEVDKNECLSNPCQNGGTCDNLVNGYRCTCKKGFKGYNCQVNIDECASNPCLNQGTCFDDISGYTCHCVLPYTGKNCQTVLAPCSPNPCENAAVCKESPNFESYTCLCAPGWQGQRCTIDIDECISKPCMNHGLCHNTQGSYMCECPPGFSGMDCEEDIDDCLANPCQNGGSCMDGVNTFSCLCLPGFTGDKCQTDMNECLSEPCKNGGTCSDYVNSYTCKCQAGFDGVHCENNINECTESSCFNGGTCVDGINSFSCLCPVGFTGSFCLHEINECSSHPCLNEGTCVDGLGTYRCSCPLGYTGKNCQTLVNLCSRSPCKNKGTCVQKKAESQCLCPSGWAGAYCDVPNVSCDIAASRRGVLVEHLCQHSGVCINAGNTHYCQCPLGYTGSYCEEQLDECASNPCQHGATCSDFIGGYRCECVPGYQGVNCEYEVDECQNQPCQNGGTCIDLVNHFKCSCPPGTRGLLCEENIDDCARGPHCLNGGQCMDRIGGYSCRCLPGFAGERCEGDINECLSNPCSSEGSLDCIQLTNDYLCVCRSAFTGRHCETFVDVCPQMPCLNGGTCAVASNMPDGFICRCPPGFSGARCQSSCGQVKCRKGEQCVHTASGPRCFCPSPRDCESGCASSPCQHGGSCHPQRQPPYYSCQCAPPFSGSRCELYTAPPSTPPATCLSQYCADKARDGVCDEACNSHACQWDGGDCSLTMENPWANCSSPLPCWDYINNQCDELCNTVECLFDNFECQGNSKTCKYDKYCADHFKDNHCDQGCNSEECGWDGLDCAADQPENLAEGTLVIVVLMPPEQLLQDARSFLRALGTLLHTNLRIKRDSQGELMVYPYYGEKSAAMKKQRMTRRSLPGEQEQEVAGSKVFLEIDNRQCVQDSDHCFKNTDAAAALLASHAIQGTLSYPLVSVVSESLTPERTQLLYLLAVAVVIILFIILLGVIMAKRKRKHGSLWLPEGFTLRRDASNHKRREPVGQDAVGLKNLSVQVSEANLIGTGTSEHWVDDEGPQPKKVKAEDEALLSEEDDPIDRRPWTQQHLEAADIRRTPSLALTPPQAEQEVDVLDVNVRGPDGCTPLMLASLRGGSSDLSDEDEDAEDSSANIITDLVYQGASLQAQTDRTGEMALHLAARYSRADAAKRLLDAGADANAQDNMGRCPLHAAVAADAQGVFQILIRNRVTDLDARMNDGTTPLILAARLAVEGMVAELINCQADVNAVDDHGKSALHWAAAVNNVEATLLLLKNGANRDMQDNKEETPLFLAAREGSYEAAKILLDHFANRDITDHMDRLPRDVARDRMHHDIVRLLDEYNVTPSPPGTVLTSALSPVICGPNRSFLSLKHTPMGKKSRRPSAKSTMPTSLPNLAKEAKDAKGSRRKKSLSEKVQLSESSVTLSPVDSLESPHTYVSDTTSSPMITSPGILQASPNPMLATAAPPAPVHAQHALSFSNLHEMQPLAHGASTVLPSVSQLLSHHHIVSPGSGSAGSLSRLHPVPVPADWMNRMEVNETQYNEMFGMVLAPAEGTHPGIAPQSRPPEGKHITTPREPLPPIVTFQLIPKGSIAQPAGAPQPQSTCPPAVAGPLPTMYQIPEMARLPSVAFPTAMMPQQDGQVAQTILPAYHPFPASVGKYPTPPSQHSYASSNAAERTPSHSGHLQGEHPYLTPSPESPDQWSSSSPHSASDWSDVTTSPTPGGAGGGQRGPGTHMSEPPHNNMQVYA

With `Cc1ccc(S[C@]2(C(=O)NC3CC3)CC(=O)N(Cc3ccccc3)[C@@H]2c2ccc(CO)cc2I)cc1`, the composite z-score in assay [1] is 0.433; in assay [2], -0.703; in assay [3], -0.146; in [4], 0.333; in assay [5] it was -0.823; in assay [6], 1.23. For the same compound, the composite z-score in [7] is 0.966; in assay [9] it was -0.73; in [10], -0.0047; in [11] it was 1.23; in assay [15] it was 2.35; in assay [17] it was -0.012. In addition, the figures for the composite z-score in assay [18], in assay [19] and in assay [20] were -0.809, -0.738 and -0.286, respectively. In addition, the z-score is -2.74 (inactive) in assay [8]; 0.0136 (inactive) in [12]; -3.59 (inactive) in [13]; 0.0377 (inactive) in assay [14]; 0.45 (inactive) in assay [16].

In the case of `CCCC[C@H]1OB(O)C[C@H]2C1=C(COC)C[C@H]1C(=O)N(C)C(=O)[C@H]12`, the composite z-score was -0.441 in assay [1]; 0.49 in assay [2]; -0.144 in assay [3]; 0.18 in [4]; 0.364 in [5]; -0.149 in assay [6]. In addition, the composite z-score in assay [7] was 0.6; in assay [9] it was 0.106; in assay [10], -0.15; in assay [11], -0.15; in [15], 0.0079; in assay [17], -0.157. The composite z-score in assay [18] is 1.08; in assay [19], 0.769; in assay [20] it was -0.139. The z-score in assay [8] is 0.0329 (inactive); in [12], -0.937 (inactive); in assay [13] it was -0.775 (inactive); in assay [14], -0.635 (inactive); in assay [16], -0.908 (inactive).

As for `CCCCCN1CC=CC23O[C@@H]4/C=C\CCC(C)OC(=O)C4[C@H]2C(=O)N(C(C)CO)[C@@H]3C1=O` (stereo not given in full), the composite z-score in assay [1] is -0.411; in assay [2], -1.14; in [3], -0.164; in [4], -0.043; in assay [5], -0.602; in assay [6] it was 0.946. For the same compound, the composite z-score is 0.38 in assay [7]; -0.258 in assay [9]; -0.268 in [10]; 1.09 in [11]; 2.37 in assay [15]; -0.238 in [17]. Further, the composite z-score in [18] is 0.0805; in assay [19] it was 0.385; in [20], -0.168. For the same compound, the z-score in assay [8] is -1.32 (inactive); in [12] it was 0.255 (inactive); in [13], 0.117 (inactive); in [14], -0.562 (inactive); in assay [16], 0.123 (inactive).

As to `C=C(/C(=C/C[C@H](OC(C)=O)c1ccccc1OCCO)c1cnc2ccccc2c1)C(C)C`, the composite z-score was 0.168 in assay [1]; 0.126 in [2]; -0.0419 in assay [3]; 0.324 in [4]; 0.775 in assay [5]; 0.586 in assay [6]. In addition, the composite z-score in assay [7] is 0.87; in assay [9], 0.0254; in assay [10], 0.0274; in assay [11], 0.491; in assay [15], 1.85; in assay [17], -0.0251. Moreover, the values for the composite z-score in [18], in assay [19] and in [20] were 1.24, 0.909 and -0.044, respectively. Moreover, the z-score is -0.607 (inactive) in assay [8]; 0.0556 (inactive) in assay [12]; -0.0759 (inactive) in assay [13]; 1.11 (inactive) in assay [14]; -0.0733 (inactive) in assay [16].

As to `CC(C)=CCCC(C)=CC(O)C1C=CC2C(=O)N(C)C(=O)C2N1Nc1ccccc1` (stereo not given), the composite z-score worked out at 0.0019 in assay [1]; 0.708 in assay [2]; 0.231 in [3]; 0.942 in assay [4]; 1.6 in [5]; 1.72 in [6]. The composite z-score in assay [7] is 1.2; in assay [9], 1.24; in assay [10], -0.159; in assay [11] it was 1.55; in assay [15], 3.29; in assay [17] it was 0.245. The composite z-score in assay [18] was found to be 0.411; in assay [19], 1.03; in assay [20], 0.167. Also, the z-score in assay [8] is -1.04 (inactive); in assay [12] it was -0.193 (inactive); in assay [13], -1.26 (inactive); in assay [14], 2.76 (inactive); in assay [16], -0.339 (inactive).
